In PubChem BioAssay AID540333 (Southern Research Specialized Biocontainment Screening …, 2011):
The campaign covered roughly 10,000 compounds. About 320 (3.2%) were called active. The entries come from a sample that favours actives as a whole. Values without a mark were called inactive. No stated cut-off is given here; in the data, active means CPE inhibition mostly above about 9.1% (no sharp cut-off); inactive means mostly below about 7.2%.

Assay: antivirals protecting cells from dengue CPE – CPE readout, HTS (AID 540333)
Settings: Dengue virus CPE inhibition in host cells, at 20 µM; active compounds read high
For `Cc1ccc(CN2C(=O)CN=C(c3ccccc3)c3ccccc32)cc1`, the CPE inhibition was 9.14% (active). With `O=C(NCCCN1CCOCC1)C(Cl)(Cl)Cl` the CPE inhibition was “inactive”. `Cc1c(C(c2ccc(O)cc2)c2c(O)c3ccccc3oc2=O)c(=O)n(-c2ccccc2)n1C` (stereo not given) showed a CPE inhibition of 0.205%. Work on `O=C(/C=C/c1ccc2c(c1)OCO2)c1c(O)n(CCC2=CCCCC2)c(=O)[nH]c1=O` yielded a CPE inhibition of 4.09%. In the case of `COC(=O)C1=C(c2ccc3ccccc3c2)C[C@@H]2CC[C@H]1N2C(=O)NC1Cc2ccccc2C1`, the CPE inhibition is reported as 6.91%. `O=C1CN=C(c2ccccc2)c2cc(Br)ccc2N1Cc1cc(=O)n2ccccc2n1` gave a CPE inhibition of 0.155%. With `O=C(N/N=C/c1c(O)n(CCC2=CCCCC2)c(=O)[nH]c1=O)c1ccccc1` the CPE inhibition was 0.065%. Molecule `COC(=O)C1=C(c2ccc(S(C)(=O)=O)cc2)C[C@@H]2CC[C@H]1N2C(=O)NCc1ccc(C(F)(F)F)cc1` has a CPE inhibition of 0.31%. In the case of `C/C(=N\Nc1ccccc1)c1c(O)n(Cc2ccccc2)c(=O)[nH]c1=O`, the CPE inhibition is reported as “inactive”. For `CN1c2ccc([N+](=O)[O-])cc2CC2(C(=O)NC(=O)NC2=O)C1c1ccccc1` (stereo not given), the CPE inhibition was “inactive”. With `CC(C)N1C(=O)NC(=O)C2(Cc3cc([N+](=O)[O-])ccc3N(C)C2c2ccccc2)C1=O` (stereo not given) the CPE inhibition was 1.19%. In the case of `CCOC(=O)CCCCCNC(=O)c1c(O)[nH]c(=O)[nH]c1=O`, the CPE inhibition is reported as “inactive”. In the case of `CN1c2ccc([N+](=O)[O-])cc2CC2(C(=O)NC(=O)N(c3ccccc3)C2=O)C1c1ccccc1` (stereo not given), the CPE inhibition is reported as 15.4% (active). With `COC(=O)C1=C(c2ccc(F)cc2F)C[C@@H]2CC[C@H]1N2C(=O)NCCOc1ccccc1Cl` the CPE inhibition was 3.74%. `COC(=O)C1=C(c2cc3ccccc3o2)C[C@@H]2CC[C@H]1N2C` showed a CPE inhibition of 0.83%. In the case of `O=C(Nc1ccccc1)c1c(O)[nH]c(=O)[nH]c1=O`, the CPE inhibition is reported as “inactive”. `CC(ON1CC1(C(F)(F)F)C(F)(F)F)(C(N)=O)C(N)=O` (stereo not given) gave a CPE inhibition of 0.53%. For `CCC(=NCCC(c1ccccc1)c1ccccc1)c1c(O)[nH]c(=O)[nH]c1=O`, the CPE inhibition was 2.3%. Molecule `O=C(N/N=C/c1c(O)n(CCc2ccccc2)c(=O)[nH]c1=O)c1ccncc1` has a CPE inhibition of 0.65%. In the case of `COC(=O)C1=C(c2ccc(F)cc2F)C[C@@H]2CC[C@H]1N2C(=O)NC(C)C`, the CPE inhibition is reported as “inactive”. With `CN(C)S(=O)(=O)c1cc(NC(=O)COC(=O)Cc2ccccc2)ccc1Cl` the CPE inhibition was “inactive”. Molecule `Cc1ccc(-n2c(O)c(/C=N/N3CCOCC3)c(=O)[nH]c2=S)cc1` has a CPE inhibition of 0.115%. For `COC(=O)C1=C(c2ccc(C(C)=O)cc2)C[C@@H]2CC[C@H]1N2C(=O)N1CCCCC1`, the CPE inhibition was “inactive”. In the case of `CN1C(=O)C(=Cc2ccc(N3CCOCC3)o2)C(=O)N(C)C1=O`, the CPE inhibition is reported as “inactive”. With `COc1ccc(/C=C/C(=O)c2c(O)n(CCC3=CCCCC3)c(=O)[nH]c2=O)cc1` the CPE inhibition was 9.38% (active). For `N#CC(C#N)=Cc1ccc(-c2ccccc2F)o1`, the CPE inhibition was 12.6% (active). With `CCCc1nc2ccc(Br)cc2c(=O)n1-c1ccc([N+](=O)[O-])c(C(F)(F)F)c1` the CPE inhibition was 0.98%. For `COC(=O)C1=C(c2cc3ccccc3o2)C[C@@H]2CC[C@H]1N2C(=O)NCc1cccc2ccccc12`, the CPE inhibition was 16.2% (active). For `c1ccc(-c2[nH]c(-c3ccccc3)[n+](CC3CO3)c2-c2ccccc2)cc1` (stereo not given), the CPE inhibition was 16.7% (active). For `CCCNC(=O)N1[C@H]2CC[C@@H]1C(C(=O)OC)=C(c1cc3ccccc3o1)C2`, the CPE inhibition was 4.1%.
